Assay [1] concerns Saccharomyces cerevisiae BY4741 SeMeCo community. Kind of assay: mean cell size (pixel area) (pixels); higher = larger cells. The conditions noted are these: 10 µM; 24 h; SM minimal medium. Summed up: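 Plates of 384 wells were acoustically predosed with drug at a final 10 µM in SM medium, and 70 µl of a Saccharomyces cerevisiae BY4741 preculture diluted from OD600 = 1.0 to OD600 = 0.3 was added for 24 h. The yeast formed a four-plasmid fluorescent community in which each plasmid complements one auxotrophy and carries a fluorescent marker. Fixed cells were imaged by automated confocal microscopy and analysed in Harmony for mean cell pixel area per well. Values are means of 3 replicates. Same SeMeCo high-content imaging drug screen: Selleck FDA-approved drugs at 10 µM, 24 h in SM medium, 384-well plates, 3 replicates.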

For assay [2] the test system is unchanged. The experiment in a line: z-score of prototroph abundance vs DMSO median; higher = larger share of this subpopulation than in DMSO controls. Particulars: 10 µM; 24 h; SM minimal medium; subpopulation (auxotrophy): Prototroph. Summed up:
(§1)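 Automated confocal microscopy of paraformaldehyde-fixed cells was used to follow a Saccharomyces cerevisiae BY4741 community carrying four plasmids, each restoring one auxotrophy and encoding a distinct fluorescent protein. The community was pre-grown overnight to OD600 1.0, diluted to 0.3, and added at 70 µl to 384-well plates acoustically predosed with library drugs (10 µM final) for 24 h of growth in minimal SM medium. Single-auxotroph fluorescent strains set thresholds and autofluorescence correction, and each subpopulation's abundance was scored as a z-score against the vehicle-well median.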

For assay [3] the test system is unchanged. Kind of assay: z-score of subpopulation abundance vs DMSO median, subpopulation auxotrophic for M; higher = larger share of this subpopulation than in DMSO controls. Particulars: 10 µM; 24 h; SM minimal medium; subpopulation (auxotrophy): M. Summed up:
as §1

For assay [4] the test system is unchanged. The experiment in a line: z-score of subpopulation abundance vs DMSO median, subpopulation auxotrophic for L; higher = larger share of this subpopulation than in DMSO controls. Particulars: 10 µM; 24 h; SM minimal medium; subpopulation (auxotrophy): L. Summed up:
as §1

Assay [5] has the same test system. Kind of assay: z-score of subpopulation abundance vs DMSO median, subpopulation auxotrophic for U; higher = larger share of this subpopulation than in DMSO controls. Particulars: 10 µM; 24 h; SM minimal medium; subpopulation (auxotrophy): U. The essentials:
as §1

The test system is the same in assay [6]. Kind of assay: z-score of subpopulation abundance vs DMSO median, subpopulation auxotrophic for H; higher = larger share of this subpopulation than in DMSO controls. Particulars: 10 µM; 24 h; SM minimal medium; subpopulation (auxotrophy): H. Summed up: as §1
The test system is the same in assay [7]. The experiment in a line: z-score of subpopulation abundance vs DMSO median, subpopulation auxotrophic for LU; higher = larger share of this subpopulation than in DMSO controls. The conditions noted are these: 10 µM; 24 h; SM minimal medium; subpopulation (auxotrophy): LU. The essentials: as §1
Assay [8] has the same test system. Kind of assay: z-score of subpopulation abundance vs DMSO median, subpopulation auxotrophic for LM; higher = larger share of this subpopulation than in DMSO controls. Particulars: 10 µM; 24 h; SM minimal medium; subpopulation (auxotrophy): LM. Summed up: as §1
Assay [9] has the same test system. Kind of assay: z-score of subpopulation abundance vs DMSO median, subpopulation auxotrophic for HU; higher = larger share of this subpopulation than in DMSO controls. Particulars: 10 µM; 24 h; SM minimal medium; subpopulation (auxotrophy): HU. Summed up: as §1
Assay [10] has the same test system. The experiment in a line: z-score of subpopulation abundance vs DMSO median, subpopulation auxotrophic for UM; higher = larger share of this subpopulation than in DMSO controls. The conditions noted are these: 10 µM; 24 h; SM minimal medium; subpopulation (auxotrophy): UM. The essentials: as §1
The test system is the same in assay [11]. The experiment in a line: z-score of subpopulation abundance vs DMSO median, subpopulation auxotrophic for HL; higher = larger share of this subpopulation than in DMSO controls. Particulars: 10 µM; 24 h; SM minimal medium; subpopulation (auxotrophy): HL. The essentials: as §1
The test system is the same in assay [12]. The experiment in a line: z-score of subpopulation abundance vs DMSO median, subpopulation auxotrophic for HLU; higher = larger share of this subpopulation than in DMSO controls. The conditions noted are these: 10 µM; 24 h; SM minimal medium; subpopulation (auxotrophy): HLU. The essentials:
as §1

For assay [13] the test system is unchanged. Kind of assay: z-score of subpopulation abundance vs DMSO median, subpopulation auxotrophic for HUM; higher = larger share of this subpopulation than in DMSO controls. The conditions noted are these: 10 µM; 24 h; SM minimal medium; subpopulation (auxotrophy): HUM. The essentials: as §1
Assay [14] has the same test system. The experiment in a line: z-score of subpopulation abundance vs DMSO median, subpopulation auxotrophic for LUM; higher = larger share of this subpopulation than in DMSO controls. The conditions noted are these: 10 µM; 24 h; SM minimal medium; subpopulation (auxotrophy): LUM. The essentials: as §1
Assay [15] shares this test system. The experiment in a line: z-score of subpopulation abundance vs DMSO median, subpopulation auxotrophic for HLUM; higher = larger share of this subpopulation than in DMSO controls. Particulars: 10 µM; 24 h; SM minimal medium; subpopulation (auxotrophy): HLUM. The essentials:
as §1

The test system is the same in assay [16]. The experiment in a line: z-score of subpopulation abundance vs DMSO median, subpopulation auxotrophic for HM; higher = larger share of this subpopulation than in DMSO controls. Particulars: 10 µM; 24 h; SM minimal medium; subpopulation (auxotrophy): HM. The essentials:
as §1

Assay [17] has the same test system. Kind of assay: z-score of subpopulation abundance vs DMSO median, subpopulation auxotrophic for HLM; higher = larger share of this subpopulation than in DMSO controls. Particulars: 10 µM; 24 h; SM minimal medium; subpopulation (auxotrophy): HLM. Summed up: as §1

Where a name gives a salt, the structure may show the parent alone. ± gives the standard deviation of the averaged measurements.

In [1], `CNCC[C@@H](Oc1ccccc1C)c1ccccc1` [Atomoxetine HCl] returned a mean cell size of 12.4 ± 0.22. The “z-score of prototroph abundance” value in [2] was 0.61. Moreover, the “z-score of subpopulation abundance” value in [3] is 0.21; in assay [4] it was 0.96; in assay [5], 0.03; in assay [6] it was -0.84; in [7], 0; in [8], 0.36. Besides, the “z-score of subpopulation abundance” value in assay [9] was -0.99; in [10], -0.26; in assay [11] it was -0.43; in [12] it was 0.11; in [13] it was -1.01; in assay [14], 0.05. In addition, the “z-score of subpopulation abundance” value in assay [15] turned out to be 1.1.
With `Cc1nc(C)c(Cl)c(O)c1Cl` [Clopidol], the mean cell size in assay [1] was 12.22 ± 0.083. Also, in [2], the “z-score of prototroph abundance” value was 0.11. The “z-score of subpopulation abundance” value in [3] was -0.51; in assay [4] it was 0.46; in assay [5] it was -0.09; in [7], 0.07; in [8], -0.19; in [9] it was -0.28. The “z-score of subpopulation abundance” value is -0.13 in [10]; -0.09 in assay [12]; -0.08 in [13]; -0.04 in assay [14]; -0.36 in assay [15].
On to `Cc1nc(NC(=O)N2CCC[C@H]2C(N)=O)sc1-c1ccnc(C(C)(C)C(F)(F)F)c1` [Alpelisib (BYL719)], for which, in assay [1], the mean cell size amounted to 12.6 ± 0.23. Moreover, in [2], the “z-score of prototroph abundance” value was -0.14. Moreover, the “z-score of subpopulation abundance” value in assay [3] is -0.14; in assay [4], -1.04; in assay [5], 0.93; in [6], 0.36; in assay [7], 0.28; in assay [8], -1.01. Besides, the “z-score of subpopulation abundance” value in assay [16] is 0.31; in assay [9] it was 0.49; in assay [10], 0.25; in assay [11] it was -0.35; in [12], -0.75; in assay [13] it was 0.48. Besides, the “z-score of subpopulation abundance” value in assay [14] was -0.87; in assay [15], -0.78.
For the compound `CC(C)COCC(CN(Cc1ccccc1)c1ccccc1)N1CCCC1` (centres undefined) [Bepridil hydrochloride], in assay [1], the mean cell size turned out to be 12.5 ± 0.16. Also, the “z-score of prototroph abundance” value in assay [2] was -1.24. Besides, the “z-score of subpopulation abundance” value in assay [3] was -0.18; in assay [4], 0.85; in assay [5], -0.09; in assay [7], 1.16; in [8], -0.16; in assay [16], 0.11. Besides, the “z-score of subpopulation abundance” value in assay [10] was found to be 0.18; in assay [11] it was 1.07; in [12] it was 0.92; in assay [13], 1.35; in [14], 1.57; in assay [15], 2.72.
`CCC(C)(C)C(=O)O[C@H]1C[C@@H](C)C=C2C=C[C@H](C)[C@H](CC[C@@H]3C[C@@H](O)CC(=O)O3)[C@H]21` [Simvastatin] showed a mean cell size in assay [1] of 11.7 ± 0.28. Moreover, the “z-score of prototroph abundance” value in [2] is -1.66. Moreover, the “z-score of subpopulation abundance” value was -0.68 in [3]; -0.13 in assay [4]; 0.43 in [5]; 1.71 in assay [7]; -0.1 in [8]; 2.47 in [16]. Besides, the “z-score of subpopulation abundance” value is 1.53 in assay [9]; 0.62 in assay [10]; 1.65 in assay [11]; 3.09 in [12]; 1.9 in assay [13]; 2.55 in assay [15].
`CO[C@H]1O[C@@H]2O[C@@]3(C)CC[C@H]4[C@H](C)CC[C@@H]([C@H]1C)[C@@]24OO3` [Artemether]: the mean cell size in [1] was found to be 12.05 ± 0.027. In addition, the “z-score of prototroph abundance” value in assay [2] was determined as 1.17. Further, the “z-score of subpopulation abundance” value is -4.52 in [3]; -0.43 in [4]; 0.63 in [5]; 2.67 in assay [6]; -0.14 in [7]; -1.32 in assay [8]. In addition, the “z-score of subpopulation abundance” value is -2 in assay [16]; 0.26 in assay [9]; -0.57 in assay [10]; -0.28 in assay [11]; -0.85 in [12]; -0.53 in assay [13]. In addition, the “z-score of subpopulation abundance” value was -0.58 in assay [14] and 0.11 in [15].
For the compound `O=C(O)CCNC(=O)c1ccccc1` [Betamipron], the “z-score of subpopulation abundance” value in assay [3] was 0.51; in assay [4], -1.22; in assay [5], 0.99; in [6], -0.34; in assay [7], -0.21; in assay [8], -0.71. The “z-score of subpopulation abundance” value in [9] was 0.19; in assay [10], 0.43; in [11], -0.92; in assay [12], -1; in [17] it was -1.05; in assay [14], -0.64. Also, the “z-score of subpopulation abundance” value in assay [15] was -0.5.
Regarding `NC(=O)N/N=C/c1ccc([N+](=O)[O-])o1` [Nitrofural], the “z-score of prototroph abundance” value in assay [2] is -0.16. Besides, the “z-score of subpopulation abundance” value in assay [3] is 1.2; in [4], -0.82; in [6], -0.29; in [7] it was -0.35; in [8], -1.3; in [16] it was 0.63. In addition, the “z-score of subpopulation abundance” value is -0.42 in [9]; 0.54 in assay [10]; 0 in assay [11]; -1.14 in [12]; 3.28 in assay [17]; 0.17 in [15].
